The record followed here is ChEMBL document CHEMBL4513216, “Probing the Open Global Health Chemical Diversity Library for Multistage-Active Starting Points for Next-Generation Antimalarials” (ACS Infect Dis, 2020).

About 8,600 (12%) of roughly 69,000 compounds showed an effect of 50% or more. Only a selection was taken, and strong results are over-represented in it overall.

For this assay, the system named is Plasmodium berghei. Description: Screen against P. berghei liver stage (PbLuc), transformed with Luciferase, at 10uM. The assay is classed as functional, HepG2. Particulars: tested at 10 uM.
`COCC(C)N1CCc2onc(-c3ccc(F)c(F)c3)c2C1` (stereo not drawn): the INHIBITION was determined as 16.7%.
`CC(NCc1ccccc1Cl)c1ccc(OCC(=O)NC2CC2)cc1` (stereo not drawn): the INHIBITION was 48.2%.
In the case of `Cn1ccc(C(=O)Nc2cc(F)ccc2OCC2CCCO2)cc1=O` (stereo not drawn) it was 15.6%; in that of `CCCN(CCC)Cc1nnsc1Cl`, 10.8%; in that of `CC(C)CNC(=O)c1ccc2c(=O)n(-c3ccccc3)cnc2c1`, 60.9%.
In the case of `CNC(=O)c1ccc(C2CN(c3cc(C)nc(N)n3)CCO2)nc1` (stereo not drawn) it was 25.855%; in that of `c1ccc(CN2CCCC3(CCN(Cc4cccs4)C3)C2)nc1` (stereo not drawn), 21.1%.
With `O=C1NCCCCC1SCc1coc(-c2ccc(F)cc2)n1` (stereo not drawn) the figure was 82.7%; with `CCn1cc(CN(C)C(=O)c2cccc(CCC(C)(C)O)c2)cn1`, 7.11%.
For `COc1ccnc(N(C)Cc2ccccc2OC(F)(F)F)n1`, the INHIBITION is 15.2%.
In the case of `CCC(C)NC(=O)c1ccc(NC(=O)CCCn2cncn2)c(C)c1` (stereo not drawn) it was 5.64%.
In the case of `Cc1ccc(C(=O)N2CCC3(CC2)CC(c2ccccc2)C(=O)N3)cn1` (stereo not drawn) it was 30.5%; in that of `Cc1nn(CCC#N)c(C)c1CCC(=O)N(C)Cc1ccc(F)cc1F`, 78.3%.
In the case of `OC(COCc1ccc(Cl)cc1)CN1CC(n2cccn2)C1` (stereo not drawn) it was -3.6%; in that of `Cc1nnc(NCCC(=O)NCc2ccccc2)c(C#N)c1C`, 12.3%.
Take `CCn1ccnc1CN1CCN(c2nc(C)cc(OC)n2)CC1`: the INHIBITION is given as 78.3%.
With `CCN(CCc1ccccc1)Cn1nc(C)c2c(C)onc2c1=O` the figure was 56.1%; with `CC(C)OCc1ncn2c1CN(CCO)CCC2`, 0.804%; with `O=C(C[C@@H]1COC[C@H]2CN(C3CCCC3)C[C@@H]12)NCc1cccnc1`, 20.6%.
With `CCNC(=O)C(C)NC(=O)Nc1ccccc1SCC` (stereo not drawn) the figure was 5.17%; with `O=C(NCc1cc(-c2ccccc2)no1)NCC1CCCO1` (stereo not drawn), 1.06%; with `CC(C)c1noc(OCC(=O)N(C)C(C)C)n1`, -13.6%.
In the case of `Cc1cc(N2CCC(C(=O)N(C)C)CC2)nc(-c2ccncc2)n1` it was -148%; in that of `O=S(=O)(CCN1CCN(c2ccccc2O)CC1)c1ccc(Br)cc1`, 18.9%; in that of `Cc1ccc(CN(Cc2nc3c(cnn3C)c(=O)[nH]2)C2CC2)o1`, 15.5%.
Take `Cc1ccc(-n2cc(CN3CCN(C)[C@@H]4CS(=O)(=O)C[C@@H]43)cn2)cc1`: the INHIBITION is listed as 29.1%.
In the case of `CC(C)N(CCNC(=O)c1ccc(S(=O)(=O)NC2CC2)cc1)C(C)C` it was 19.2%; in that of `Cc1nc(CN2C(=O)CC[C@H]3[C@@H]2CCN3C(=O)c2ccsc2)cs1`, 4.55%; in that of `COc1cccc(Nc2nc(C3CCNCC3)c3sc(C)c(C)n23)c1`, 23.12%.
With `CN(C)Cc1nnn2c1CN(Cc1cccnc1)CCC2` the figure was -21.1%; with `c1ccc2nc(N3CCCCC3)c(NCc3nnc4n3CCC4)nc2c1`, 0.897%.
As to `O=C(c1ccoc1)N1CCOCC2(CCN(C3CCOCC3)C2)C1` (stereo not drawn), the INHIBITION was 34.4%.
With `CC1CCN(c2ccc(NC(=O)CCn3cccn3)cc2)CC1` the figure was 11.3%.
With `COCCN(C)C[C@@H]1CN(C(=O)c2ccc(=O)n(C)c2)C[C@@H]1CO`, the INHIBITION is recorded as 57.2%.
In the case of `CC(C)(C)n1cc(C(=O)O)c(-c2ccc(F)cc2F)n1` it was 68.3%.
In the case of `Cc1cc(C(=O)NS(C)(=O)=O)c(C)n1-c1ccccc1` it was 37.9%; in that of `COc1ccc2cc(CNc3c(C)nn(C(C)C)c3C)ccc2c1`, 62.8%.
With `CN(Cc1ccco1)C[C@@H]1OC[C@H]2CN(Cc3nccs3)CC[C@H]21` the figure was -46.8%.
Regarding `c1nc(N2CCOCC2)ncc1-c1cncn1CCCN1CCCCC1`, the INHIBITION was found to be 26.585%.
With `OC(CNCc1nnc2ccccn12)c1ccc2c(c1)OCO2` (stereo not drawn) the figure was -10.8%; with `Cc1noc(-c2ccc(N3CCN(Cc4ncccc4C)CC3)nc2)n1`, 17.1%; with `CCc1noc(C)c1C(=O)N1CCCC1c1c(C)nn(C)c1C` (stereo not drawn), 31.8%.
`CC(NC1CCN(CC(=O)N(C)C)CC1)c1cnn(C(C)C)c1` (stereo not drawn): the INHIBITION is given as 19.8%.
In the case of `Clc1cncc(NCc2cccc(OCCN3CCOCC3)c2)n1` it was 58.5%; in that of `CCOc1ccc2[nH]c(=O)c(CN3CCC(O)CC3)cc2c1`, 20.2%; in that of `c1ccc(CCN2C[C@@H]3OCCN(c4ncccn4)[C@@H]3C2)cc1`, 76.5%.
With `Cc1c(C(=O)N2CCC(O)(CN(C)C)C2)c2ccccc2n1C` (stereo not drawn) the figure was 35.2%; with `COc1c(C2CCCN2C(=O)c2nccnc2N)c(C)nn1C` (stereo not drawn), 14.1%.
With `CC(C)CNC(=O)COc1cccc[n+]1[O-]` the figure was -12.1%.
For the compound `Cc1nc(CN2CCCC2c2noc(C3CC3)n2)oc1C` (stereo not drawn), the INHIBITION is recorded as 49.35%.
In the case of `Cc1cnc(NC2CCc3c(ccc(=O)n3C)C2)nc1` (stereo not drawn) it was -14.3%; in that of `COC(=O)CC(NC(=O)c1cccc(N2CCCC2=O)c1)C(=O)OC` (stereo not drawn), 2.55%; in that of `CCn1nc(CNC(=O)C2CC(=O)N(C3CCCC3)C2)c2ccccc21` (stereo not drawn), 30.1%.
On to `Cc1nn(C)c(Cl)c1C1CCCN1Cc1nc(C2CC2)no1` (stereo not drawn), for which the INHIBITION is reported as 37.4%.
With `COc1cc(OC)cc(C2SCC(=O)Nc3ccsc32)c1` (stereo not drawn) the figure was 3.68%; with `CC(COc1ccccc1)NS(C)(=O)=O` (stereo not drawn), 52.6%; with `COc1ccccc1N1CCC(CNS(=O)(=O)c2cccc(C#N)c2)C1` (stereo not drawn), -4.94%.
With `O=C(NCC1CC1)[C@H]1C[C@@H]2CCN(Cc3ccc4c(c3)OCO4)C[C@@H]2O1` the figure was 30.4%.
With `CC(C)CCN1CCN(C(=O)c2ccc(=O)[nH]n2)CC1` the figure was 47%; with `CS(=O)(=O)N1CCN(C(=O)C2CSCCC(=O)N2)CC1` (stereo not drawn), 60%.
With `c1cnc(N2CCCC(NCc3cccc4c3OCCO4)C2)nc1` (stereo not drawn), the INHIBITION is 22.9%.
With `O=C(c1cccs1)N1CCOCC2(C1)CN(c1cccnc1)C(=O)CO2` (stereo not drawn) the figure was 0.618%; with `CNC(=O)[C@H]1C[C@@H]2CN(C(=O)c3occc3C)C[C@@H]2N1S(C)(=O)=O`, -0.371%; with `CO[C@@]1(C)C[C@@H](O)C12CCN(C(=O)c1ccccc1C(C)=O)CC2`, 40.7%.
With `CCc1nc(N)nc(N2CCCC3(CCN(C)CC3)CC2)c1C` the figure was -56.2%; with `CCc1nc2n(n1)CC(NCc1nc(C)c(C)o1)CC2` (stereo not drawn), 46.6%.
In the case of `CCS(=O)(=O)CCN1CCCC1c1noc(C)n1` (stereo not drawn) it was 16.8%; in that of `Cc1nnc(CN2C[C@H](NC(=O)C3CCOCC3)[C@@H](C(C)C)C2)s1`, 90.2%.
Turning to `COc1ccc(Cl)cc1CS(=O)(=O)Cc1nc(C2CC2)no1`, the INHIBITION came out at -3.96%.
With `COCCNC(=O)c1c(-n2cnnn2)sc2c1CCCC2` the figure was -6.42%.
With `COC(=O)CNC(=O)C12CCC(=O)N1c1cc(Cl)ccc1S2` (stereo not drawn) the figure was 15.9%; with `COc1cc(CN2CCC3(CC(Nc4ccncn4)C3)C2)cc(OC)c1` (stereo not drawn), 44.1%.
Regarding `CCN(CC)S(=O)(=O)N1CCCN(CC(=O)NC(C)C)CC1`, the INHIBITION stood at 57.2%.
In the case of `O=C(Nc1ccc(CCN2CCSCC2)cc1)NC1CC1` it was 1.79%; in that of `O=C(Nc1nc[nH]n1)c1cc(-c2ccc(F)cc2)n[nH]1`, 16%.
Take `CCN1CCCC1(C)c1nc(C)cc(N)n1` (stereo not drawn): the INHIBITION is on record as -2.09%.
With `CO[C@H]1CN(C(=O)OC(C)(C)C)CC1NCc1cc[nH]c1` (stereo partly drawn) the figure was 38.7%; with `CN1CCCN(c2nccc(-c3cc(C(=O)O)ccn3)n2)CC1`, 41.4%; with `CN(Cc1ccco1)[C@@H]1CN(CC2CCOCC2)C[C@@H]2CCCO[C@@H]21`, 38.1%.
Regarding `FC(F)(F)CN1CCC(CNc2nc3ccccc3o2)C1` (stereo not drawn), the INHIBITION stood at 24.8%.
In the case of `Cc1ccc(-c2noc(CN3CCOC(CN(C)C)C3)n2)cc1F` (stereo not drawn) it was 62.3%; in that of `Cc1cc(NC2CCc3ncnn3C2)n2nc(C(F)(F)F)nc2n1` (stereo not drawn), 26.9%; in that of `Cn1nc(C2CN(C(=O)c3ccncc3)C2)c2nccnc21`, 22%.
With `Cc1nc(C)n(CC2CN(Cc3ccncc3)Cc3nccn3C2)n1` (stereo not drawn) the figure was -15.6%; with `Cc1cccc2c(CCNC(=O)NCCC[S+](C)[O-])c[nH]c12` (stereo not drawn), 51%; with `O=C(NCCCc1ccco1)c1cnc(N2CCOCC2)nc1`, -18.8%.
In the case of `Cc1ccc(F)cc1S(=O)(=O)NCc1cccc(C(=O)N2CCCC2)c1` it was -77.1%.
For `CNc1ncccc1CN1CCCCC1c1cc(C)n2ccnc2n1` (stereo not drawn), the INHIBITION is given as 13%.
With `CCNC(=O)c1ccc(CNCc2c(C)nn(C)c2N(C)C)cc1` the figure was 58.8%; with `COc1cc(C(=O)Nc2cn[nH]c2)ccc1C`, 10.45%.
In the case of `Cc1cn(-c2ccccc2)nc1NS(=O)(=O)c1ccc(C(=O)O)cc1` it was 20.9%; in that of `Cc1cnn(CC2CCCN2Cc2nccn2CC(F)(F)F)c1` (stereo not drawn), -10.1%; in that of `CC(CCNC(=O)NCCNc1cnccn1)c1ccccc1` (stereo not drawn), -10.4%.
With `CN(Cc1cnn(C)c1)C(=O)NCCc1ccc2c(c1)OCO2` the figure was -24.75%; with `Cc1ncc(C(=O)N2C[C@@H]3CC[C@H]2CN(S(=O)(=O)N(C)C)C3)c(C)n1`, 34.8%.
On to `CCOCC1CN(C(=O)c2ccnnc2)Cc2cnn(C)c21` (stereo not drawn), for which the INHIBITION is -2.35%.
In the case of `CC(c1ccco1)N(C(=O)c1cccc(C#N)c1)C1CC1` (stereo not drawn) it was -11%.
In the case of `CC(=O)c1c(C)nn(S(=O)(=O)c2ccccc2)c1C` it was 49.3%.
As to `Cc1ccn(-c2ccccc2NCc2ccccn2)n1`, the INHIBITION was determined as 2.37%.
In the case of `CC(C)(C)n1ncc2c1NC(=O)CC2c1cccc(F)c1` (stereo not drawn) it was 89.4%; in that of `Cc1ccc(Br)cc1C(=O)Nc1cc(C(N)=O)n(C)c1`, -20.2%; in that of `O=C(c1ccco1)N1CCc2ncnc(Oc3cccnc3)c2CC1`, 29%.
Regarding `COC(=O)c1ccc(C(=O)N2CCCC(Nc3ccc(F)cc3)C2)cc1` (stereo not drawn), the INHIBITION amounted to -6.88%.
